RMI FANCM FP: disruptors of RMI1/RMI2 association with MM2 peptide – biochemical, fluorescence polarization, human, primary screen | FP signal (polarization) at 33 µM | RMI core complex (RMI1/RMI2) binding to FANCM MM2 peptide, human | actives 0.58% (n = 70,000) | RMI core complex with F-MM2 peptide; stronger effect = lower value | AID 1159607, 2016; in the data active = FP signal below about 40
Numbers stand for hits. The sample as a whole holds a higher share of hits than the screen did.

CCOc1ccccc1NC(=O)Cn1c(=O)c(CNc2ccc(C)cc2)cc2cc3c(cc21)OCCO3 was read as RMI FANCM FP inactive.
CC1(C)S[C@@H]2[C@H](NC(=O)Cc3ccccc3)C(=O)N2[C@H]1C(=O)O was read as RMI FANCM FP inactive.
For O=C1c2cccc3cccc(c23)C(=O)N1CCN1CCN(C(=S)Nc2ccc(Cl)cc2F)CC1 the results were RMI FANCM FP inactive.
For CC1(C)SC2C(NC(=O)C(N)c3ccccc3)C(=O)N2C1C(=O)O (stereo unspecified) the results were RMI FANCM FP inactive.
For Cc1c(NC(=O)CCN2C(=O)S/C(=C3/SC(=O)N(CCC(=O)Nc4c(C)n(C)n(-c5ccccc5)c4=O)C3=S)C2=S)c(=O)n(-c2ccccc2)n1C the results were RMI FANCM FP inactive.
`Cc1c(C)c(C)c(C(=O)CCc2cccc(N=Cc3cc(Cl)cc(Cl)c3O)c2)c(C)c1C` gave RMI FANCM FP inactive.
`CCC(C)Sc1nnc(NC(=O)c2c(F)cccc2Cl)s1` (stereo unspecified) gave RMI FANCM FP inactive.
`Cc1ccc(S(=O)(=O)ON=C2C=CC(=O)C=C2)cc1` gave RMI FANCM FP inactive.
Screening FC(F)(F)C1(NC2(C(Cl)(Cl)Cl)Oc3ccccc3O2)Oc2ccccc2O1 returned RMI FANCM FP inactive.
NNC(=O)c1nn(-c2ccccc2)c(=O)c2c(N)scc12 was read as RMI FANCM FP 24.
For CCOC(=O)c1nn(-c2ccc(OC)cc2)c(=O)c2c(NC(=O)c3c(OCC)ccc4ccccc34)scc12 the results were RMI FANCM FP inactive.
For O=C(O)c1ncccc1Br the results were RMI FANCM FP inactive.
CCOC(=O)c1ccc(N2CCOCC2)c(NS(=O)(=O)c2ccccc2[N+](=O)[O-])c1 was read as RMI FANCM FP inactive.
`Cc1ncc(CO)c2c1Oc1[nH]c(-c3ccc(F)cc3)nc(=S)c1C2` gave RMI FANCM FP inactive.
COc1ccc(Cn2cnc3c4ccccc4n(CC(=O)NCc4ccccc4)c3c2=O)cc1 was read as RMI FANCM FP inactive.
CSc1ccc2nc(Nc3ccc(F)cc3F)sc2c1 was read as RMI FANCM FP inactive.
For O=C(N/N=C\c1cc(Cl)cc(Cl)c1O)c1ccncc1 the results were RMI FANCM FP inactive.
Screening CC(=O)c1ccc(Cl)c(N=Cc2cc(Cl)cc(Cl)c2O)c1 returned RMI FANCM FP 34.
`CS(=O)(=O)c1ncc(Br)c(C(=O)O)n1` gave RMI FANCM FP inactive.
For C=CCOc1ccc(C2C(C(=O)c3sc(C)nc3C)=C(O)C(=O)N2CCN(C)C)cc1 (stereo unspecified) the results were RMI FANCM FP inactive.
`O=S(=O)(c1cccc(C(F)(F)F)c1)N1CCN(CCc2ccccc2)CC1` gave RMI FANCM FP inactive.
CCOC(=O)c1ccc(N2CCOCC2)c(N=Cc2cc(Cl)cc(Cl)c2O)c1 was read as RMI FANCM FP 15.
`Fc1ccc(Cn2c3ccccc3c3nn4cnnc4nc32)cc1` gave RMI FANCM FP 28.
Screening CN(C)c1ccc(C(=O)N/N=C\c2cc(Cl)cc(Cl)c2O)cc1 returned RMI FANCM FP inactive.
CC(=O)NCCn1ncc2c(N3CCN(c4ccc(F)cc4)CC3)ncnc21 was read as RMI FANCM FP inactive.
`CC1(C)S[C@@H]2[C@H](NC(=O)COc3ccccc3)C(=O)N2[C@H]1C(=O)O` gave RMI FANCM FP 32.
For N#Cc1cc2ccccc2oc1=O the results were RMI FANCM FP inactive.
Screening CCOc1cccc2c1Oc1[nH]c(-c3cccc(OC)c3O)nc(=S)c1C2 returned RMI FANCM FP 12.
`O=S(=O)(Nc1ccc(-c2ccc(N3CCOCC3)nn2)cc1)c1ccc2ccccc2c1` gave RMI FANCM FP inactive.
`COc1ccccc1NC(=S)NNc1nc(N2CCOCC2)nc(N2CCOCC2)n1` gave RMI FANCM FP inactive.
`O=C(O)c1nc2nccnc2cc1Br` gave RMI FANCM FP 17.
O=C1Cc2cc(NC(=O)C3CCCO3)ccc2N1 (stereo unspecified) was read as RMI FANCM FP inactive.
`CCCOc1ccc(S(=O)(=O)Nc2ccc3c(c2)CCC(=O)N3)cc1C` gave RMI FANCM FP inactive.
For O=C(Nc1scc2c(C(=O)O)nn(-c3ccc(C(F)(F)F)cc3)c(=O)c12)c1c(F)cccc1Cl the results were RMI FANCM FP inactive.
`CC(C)C(=O)NCCn1ncc2c(=O)n(Cc3ccccc3F)cnc21` gave RMI FANCM FP inactive.
`COc1ccccc1-c1nc(=S)c(C(C)=O)c(C)[nH]1` gave RMI FANCM FP inactive.
Cc1ccc2oc3nc(N)c(C#N)cc3c(=O)c2c1 was read as RMI FANCM FP 5.
Cc1ccc(-n2ncc(C#N)c2N)c(C)c1 was read as RMI FANCM FP inactive.
Oc1c(Cl)cc(Cl)cc1C=Nc1ccc2n[nH]nc2c1 was read as RMI FANCM FP 25.
Screening Oc1c(Cl)cc(Cl)cc1C=Nc1ccc(N2CCOCC2)cc1 returned RMI FANCM FP inactive.
O=C1Nc2ccccc2C1Cc1ccc(N=Cc2cc(Cl)cc(Cl)c2O)cc1 (stereo unspecified) was read as RMI FANCM FP inactive.

Screens deposited in PubChem BioAssay by Small Molecule Screening Facility, UW Madison.
